Only some compounds are listed: those with a hit (about 0.71% of all), similar ones and a draw of the others.
TR SRC2 fluor cs – Total Fluorescence Counterscreen for Inhibitors of the Interaction of Thyroid Hormone Receptor and Steroid Receptor Coregulator 2. TRb/SRC2 Texas Red total fluorescence interference. Potency, µM (series often up to 106 µM). 0.29% of 280,000 active; active = well fitted curve in either direction with a large enough effect; inconclusive = small, poorly fitted or top-dose-only effect
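Human TRβ ligand-binding domain (0.6 uM) and Texas Red SRC2 peptide (20 nM) in Tris buffer with 1 uM T3 and 5% DMSO were incubated with pinned compound for 5 hr at ambient temperature. Total fluorescence was computed as S + 2P (555/632 nm).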
TRb-SRC2 inh – qHTS for Inhibitors of the Interaction of Thyroid Hormone Receptor and Steroid Receptor Coregulator 2; Thyroid hormone receptor beta (Homo sapiens), P10828; TRbeta-SRC2 peptide binding, fluorescence polarization; receptor liganded with 1 µM T3; Potency, µM (series often up to 106 µM), most hits filed as inhibitors; 0.065% of 280,000 active; also: nearly all actives have a fitted effect of over 50% in size
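Each compound concentration gave % activity, normalized to unbound and bound Texas Red SRC2 controls, from polarization read after 5 hr ambient incubation with T3-loaded human TRb LBD.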
GoLoco inh red – qHTS Assay for Inhibitors of RGS12 GoLoco Motif Activity (Red Fluorophore). AID 880, 2007. 0.44% of 230,000 active. Gai1:RGS12 GoLoco peptide FP, rhodamine, 10 min. Potency, µM (top dose mostly 61.6 µM), most hits filed as inhibitors; active = well fitted inhibition curve with a large enough effect, not every such curve was filed as active; inactive = no such curve, though single readings can be large or run the other way; also: nearly all actives have a fitted effect of over 30% in size
Target sequence (P63096 whole entry, looked up): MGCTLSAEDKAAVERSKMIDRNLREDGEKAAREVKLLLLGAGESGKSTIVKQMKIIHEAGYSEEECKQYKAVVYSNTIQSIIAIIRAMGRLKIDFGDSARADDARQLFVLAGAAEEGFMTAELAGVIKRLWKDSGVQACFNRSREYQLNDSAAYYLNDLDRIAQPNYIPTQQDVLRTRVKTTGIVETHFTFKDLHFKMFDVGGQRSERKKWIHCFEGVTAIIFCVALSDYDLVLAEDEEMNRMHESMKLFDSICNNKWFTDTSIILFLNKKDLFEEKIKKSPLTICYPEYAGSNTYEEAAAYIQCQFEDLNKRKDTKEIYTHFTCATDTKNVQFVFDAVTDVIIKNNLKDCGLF
Epigenetic derep – Quantitative High-Throughput Screen for Regulators of Epigenetic Control; murine LDR cells, GFP reporter derepression, 30 h; Potency, µM (titrated, usually from 53.9 µM), usual class: activators; 0.2% of 280,000 active; also: nearly all actives have a fitted effect of over 60% in size
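Murine LDR cells bearing a silenced CMV-driven GFP reporter were exposed to compound for 30 h at 37 C. After PBS washes, GFP-positive cells (20-120 um objects) counted by laser-scanning microplate cytometry.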
CBFb-RUNX1 inh – qHTS Assay for Compounds Blocking the Interaction Between CBF-beta and RUNX1 for the Treatment of Acute Myeloid Leukemia; AlphaScreen CBFb-His/RUNX1-biotin binding, biochemical; 230,000 tested, under 10 active; AID 1477, 2009; Potency, µM (series often up to 59.8 µM), hits mostly inhibitors
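CBFb-His/RUNX1-biotin, 30 nM each, preincubated 20 min RT; compound 15 min RT; Ni + streptavidin beads 50 ng each, 90 min RT; AlphaScreen read.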
A number is an active result; 0 = inactive; ? = inconclusive; - = no result shown; [ ] = remark or other dose. Unless noted, calls follow the shape of the dose curve; as a rule, active = well fitted curve in the direction sought with a large enough effect; inconclusive = small, poorly fitted or top-dose-only effect, or another doubt; inactive = no such curve, though single readings can be large; an effect the other way counts as inactive or inconclusive.

SMILES	TR SRC2 fluor cs	TRb-SRC2 inh	GoLoco inh red	Epigenetic derep	CBFb-RUNX1 inh
O=C(NCc1ccc(F)cc1)C1CCCN(c2ncnc3onc(-c4ccc(F)cc4)c23)C1 (centres undefined)	15.8µM[quencher]	0	-	0	-
N#Cc1c(NC(=S)NC(=O)c2ccccc2)sc2c1CCN(CCc1ccccc1)C2	0	0	0	5.6µM	?
C=CC1=C2C=C(C3CC3)N(C3CCCCC3)C=C2C(=O)C(C)(OC(=O)c2ccco2)C1=O (centres undefined)	0[11.2 µM]	0[11.2 µM]	0[14.2 µM]	-	0[13.1 µM]
Oc1cc(CN2COc3ccccc32)c(O)cc1CNC1CCCCC1	-	-	0[14.2 µM]	-	-
Cc1sc2cc3c(c(C(=O)c4ccccc4)[n+]2c1C)-c1cccc2cccc-3c12	0	0	0	0	0
CCn1cc2nc(SCC(=O)Nc3ccc(OC)c(Cl)c3)n(Cc3ccc(OC)cc3)c(=O)c2n1	3.5µM[quencher]	?	-	0	-
COc1ccc(CCNC(=O)c2cc(Nc3ccccc3)nc3ccccc23)cc1OC	0.0008µM[quencher]	0	-	0	-
COc1ccc(OC)c(CNC(=O)C2CCN(c3ncnc4c3nc3n4CCCCC3)CC2)c1	0	0	-	0	-
CCOC(=O)NN1C(=O)c2ccccc2NC1c1ccc(N(C)C)cc1 (centres undefined)	112µM[quencher]	0	0	0	0
CCOc1ccc(N2CC(c3nc4ccccc4n3CCCOc3ccccc3OC)CC2=O)cc1 (centres undefined)	70.8µM[quencher]	0	-	0	-
COC(=O)c1ccc(NC(=O)N2CCC(CN3CCc4ccccc4C3)CC2)cc1	112µM[quencher]	0	-	0	-
CN1CCN(C(=O)Cn2c(-c3cccs3)cc3cc(Cl)ccc32)CC1	112µM[quencher]	0	-	0	-
CSc1nsc(/C=C/Nc2ccc(C)cc2)c1C#N	0	0	0	0	0
Cc1cc(Cc2cc(C)cc(C(C)(C)C)c2O)c(O)c(C(C)(C)C)c1	0	0	-	-	-
CCOc1ccccc1CNC(=O)CN1C(=O)c2cccnc2Oc2ccc(C)cc21	22.4µM[quencher]	0	-	0	-
CCOC(=O)NN1C(=O)c2ccccc2NC1c1ccccc1 (centres undefined)	?	0	0	0	0
O=C(O)C1CC(=O)N(CCC23CC4CC(CC(C4)C2)C3)C(=Nc2ccccc2)S1 (centres undefined)	-	-	-	0	-
c1ccc(B(c2ccccc2)c2ccccc2)cc1	0	0	-	-	-
CC(=O)Nc1sc2c(c1-c1nc3ccccc3s1)CCN(C(C)C)C2	0	0	0	3.98µM	0
O=C(N[C@@]1(C(=O)O)C[C@@H]1c1ccccc1)c1ccccc1	-	-	0[14.2 µM]	-	-
O=C(O)CN(CC(=O)O)Cc1cc2c(-c3ccccc3C(=O)O)c3cc(CN(CC(=O)O)CC(=O)O)c(=O)cc-3oc2cc1O	40µM[fluorescent]	6.3µM	0	?	?
CCCCCCCCCC(=O)OC	0	0	-	-	-
O=C(CSc1nc2nccnc2c(=O)n1CCc1c[nH]c2ccccc12)Nc1ccccc1	?	?	-	0	-
CNC(=O)[C@H]1O[C@@H](n2cnc3c(N)ncnc32)[C@H](O)[C@@H]1O	0	0	0	0	0
CCn1cc2nc(SCC(=O)Nc3cc(OC)cc(OC)c3)n(Cc3ccc(Cl)cc3)c(=O)c2n1	0	0	-	0	-
SMILES	TR SRC2 fluor cs	TRb-SRC2 inh	GoLoco inh red	Epigenetic derep	CBFb-RUNX1 inh
CC[C@H](C)N(C)C(=O)c1cc2ccccc2c(-c2ccccc2Cl)n1	0	0	0	0	0
OC[C@H]1O[C@@H](n2cnc3c(N[C@H]4C[C@H]5CC[C@@H]4C5)ncnc32)[C@H](O)[C@@H]1O	0	0	0	0	0
COc1ccc(N=Nc2nc3cc(Br)c(Br)cc3n2C)c(OC)c1	0	0	1.6µM	0	0
COCC1=C2c3ccccc3[C@@H]3CNC(=O)C3(C(=O)OC)C[C@@H]2n2c(=O)n(-c3ccccc3)c(=O)n2C1 (some centres undefined)	0	0	0	0	0
CCc1cccc(NC(=O)c2sc3nc[nH]c(=O)c3c2C)c1	0	0	-	0	-
CCCCOC(=O)CC(CC(=O)OCCCC)(OC(C)=O)C(=O)OCCCC	0	0	-	-	-
CC(C)Oc1ccc(CNC(=O)CN2C(=O)c3cccnc3Oc3ccc(Cl)cc32)cc1	20µM[quencher]	0	-	0	-
Oc1ccc(C(c2ccc(O)cc2)C(Cl)(Cl)Cl)cc1	0	0	-	-	-
COc1ccc(CNc2nc(-c3ccccc3OC)nc3ccccc23)c(OC)c1	0	0	0	0	-
CC(CNC(=O)CN1C(=O)c2cccnc2Oc2ccc(Cl)cc21)c1ccccc1 (centres undefined)	0	0	-	0	-
Nc1nc(COc2ccc(F)cc2Cl)nc(N2CCCCC2)n1	0	0	0	0	0
Nc1nc2c(ncn2[C@@H]2O[C@H](COP(=O)(O)OP(=O)(O)O)[C@@H](O)[C@H]2O)c(=O)[nH]1	0	0	0	0	0
COc1ccccc1OCCCn1c(C2CC(=O)N(c3ccc(F)cc3)C2)nc2ccccc21 (centres undefined)	0	0	-	0	-
CSc1ccc(CCNC(=O)c2ccc(-n3c(C)cc4c3CCC(C)C4)cc2)cc1 (centres undefined)	22µM[quencher]	0	-	?	-
CCN1CCc2c(sc(NC(=O)CSc3ccccc3)c2-c2nc3ccccc3s2)C1	0	0	-	0.891µM	-
CSc1nsc(/C=C/Nc2ccc(C)c(C)c2)c1C#N	0	0	0	3.5µM	?
Cc1cc(N/N=C/c2ccc([N+](=O)[O-])o2)nc2ccccc12	0	0	0	6.3µM	0
CC(S)C(=O)NCC(=O)O (centres undefined)	0	0	10µM	0	0
Cc1ccc(Cn2c(=O)sc3ccccc3c2=O)cc1	0	0	0	0	0
O=c1[nH]c2ccc(NCc3ccc(-c4ccccc4)o3)cc2[nH]1	0	0	-	0	-
Nc1nc(N2CCOCC2)cc(=O)[nH]1	0	0	20µM	0	0
COc1cc(OC)c(-c2c3cc(O)c(=O)cc-3oc3cc(O)c(O)cc23)cc1OC	40µM[fluorescent]	?	0	0	-
COc1cc2oc(-c3ccccc3)cc(=O)c2cc1OC	0	0	0	0	0
Cc1ccc2nc3sc(C(=O)NCc4ccco4)c(N)c3cc2c1	0	0	0	16µM	0
COc1ccc(Cl)cc1NC(=O)N1CCC(CN2CCc3ccccc3C2)CC1	56µM[quencher]	0	-	0	-
SMILES	TR SRC2 fluor cs	TRb-SRC2 inh	GoLoco inh red	Epigenetic derep	CBFb-RUNX1 inh
COc1cc(OC)cc(C(=O)OCC(=O)Nc2ccc(N3CCCCC3)cc2)c1	0	0	18µM	0	0
COc1ccc(N2CCN(CCCNC(=O)Cn3c(-c4cccs4)cc4ccccc43)CC2)cc1	0	0	-	0	-
CCc1ccc(C(=O)c2cn(CC(=O)Nc3cc(F)ccc3F)c3nc(C)ccc3c2=O)cc1	0	0	-	20µM	-
C=CC1=C(C(=O)O)N2C(=O)[C@@H](NC(=O)C(N=O)c3csc(N)n3)[C@H]2SC1 (some centres undefined)	0	0	0	0	0
Cc1ccc(CNC(=O)Cn2cc(C(=O)c3ccc(F)cc3)c(=O)c3ccc(C)nc32)cc1	0	0	-	0	-
COc1ccc(-n2c(C)cc(/C=C3\SC(=S)N(Cc4ccco4)C3=O)c2C)cc1	0	0	0	?	0
Cc1cc(C)c2nc(SCC(=O)N3CC(=O)Nc4ccccc43)c(C#N)cc2c1	0	0	0	10µM	0
Cc1cc(O)c(C=O)c2c1C(=O)Oc1c(COC(=O)/C=C/C(=O)O)c(O)c(C(=O)O)c(C)c1O2	7.1µM[quencher]	?	0	0	-
NC(=O)c1ccc(-n2nnnc2SCC(=O)c2ccc(O)c(O)c2)cc1	50µM[quencher]	?	0	0	?
Cc1ccc(NC(=O)CSc2nc3nccnc3c(=O)n2CCc2c[nH]c3ccccc23)cc1	25µM[quencher]	?	-	0	-
c1ccc2[nH]c(SN3CCOCC3)nc2c1	0	0	8.9µM	0	0

Screening data (PubChem)
